Pf growth 96h: P. falciparum growth inhibition at 96 hour, primary screen for plastid delayed-death inhibitors; P. falciparum luciferase reporter growth, 96 h; Potency, µM (highest dose often 28.7 µM), for inactives: top-dose activity change, negative = inhibition, usual class: inhibitors; hit rate 6.9% among 320,000; AID 504834; note: potency is the fitted concentration of half-maximal effect; % is set by controls: 0 for no effect and ±100 for the full control effect
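Parasite growth measured via integrated firefly luciferase reporter in P. falciparum. Infected erythrocytes at 2% hematocrit, 0.05% parasitemia final were treated 96 hours at 37 C under 5% CO2, and luminescence was read.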
Cycloheximide cs: affects cycloheximide protein synthesis inhibition readout, counter-screen; hit rate 12% among 300,000; cell reporter, cycloheximide protein synthesis inhibition counterscreen; max response, %; AID 2314; in the data active = max response mostly above about 13%, no sharp cut-off; inactive = mostly below about 14%; note: read at 38.3 µM for the half of the compounds with a filed dose; 0% is about no effect
Pf growth 48h: P. falciparum growth inhibition at 48 hours (one generation) | Potency, µM (doses to about 28.7 µM), for inactives: top-dose activity change, negative = inhibition, most hits filed as inhibitors | P. falciparum luciferase growth in erythrocytes, 48 h | hit rate 5.9% among 310,000; note: potency is the fitted concentration of half-maximal effect; % is set by controls: 0 for no effect and ±100 for the full control effect
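Here the parasites carry a stable luciferase gene and grow inside erythrocytes in Albumax-based RPMI medium with compound for one erythrocytic cycle. Activity is scored as loss of luminescent signal.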
Shiga inhibitor: blocks Shiga toxin action in Vero cells | Vero cells, Shiga toxin protein synthesis inhibition reporter | hit rate 9.2% among 290,000 | inhibition, % at 38.7 µM; in the data active = inhibition mostly above about 28%, no sharp cut-off; inactive = mostly below about 43%; note: 0% is about no effect
Lassa entry inh: blocks Lassa virus binding to or entry into cells; Lassa virus pseudotype entry inhibition, cell reporter; Potency, µM (titrated, usually from 37.9 µM), for the others: at the highest dose activity change, negative = inhibition, most hits filed as inhibitors; hit rate 1.2% among 300,000; calls by dose curve; tested in HEK293 cells; note: potency is the fitted concentration of half-maximal effect; % is set by controls: 0 for no effect and ±100 for the full control effect; nearly all actives have a fitted effect of over 50% in size
Marburg entry inh: inhibitors of Marburg virus binding or cell entry; Marburg virus pseudotyped entry inhibition, cell reporter; Potency, µM (titrated, usually from 37.8 µM), for the others: top-dose activity change, negative = inhibition, actives largely listed as inhibitors; hit rate 1.8% among 300,000; calls by dose curve; tested in HEK293 cells; note: potency is the fitted concentration of half-maximal effect; % is set by controls: 0 for no effect and ±100 for the full control effect
* = called active by the depositor; ? = inconclusive; / = not tested or not shown; [ ] = remark or other dose. An excerpt weighted towards active compounds, which were near 19% of everything screened. Unless noted, calls come from the whole dose curve; as a rule, active = well fitted inhibition curve with a large enough effect; inconclusive = small, poorly fitted or top-dose-only effect, or another doubt; inactive = no such curve, though single readings can be large or run the other way.

SMILES	Pf growth 96h	Cycloheximide cs	Pf growth 48h	Shiga inhibitor	Lassa entry inh	Marburg entry inh
Cc1ccc(C2=NCCn3c2c2ccc(C(F)(F)F)cc2[n+]3[O-])cc1	?	/	10µM*	/	/	/
O=C(CN1CCCc2ccccc21)N/N=C/c1c(O)ccc2ccccc12	?	34*	?	48*	?	?
Cc1ccc(CNc2oc(C)nc2C#N)cc1	352%	-2	0%	-12	4%	-2%
O=C(NC(=S)Nc1ccc(S(=O)(=O)N2CCCCC2)cc1)c1ccc(Cl)cc1	-31%	0	/	28	4%	11%
Clc1ccc(OCCOCCNCc2ccccc2)cc1Cl	13µM*	-3	52%	/	/	/
COc1cc(C(=O)Nc2ccc3nc(N4CCN(C)CC4)cc(C)c3c2)cc(OC)c1OC	-1%	9	0.33µM*	26	/	/
CSc1ccc(/C=C/C(=O)c2c(O)cc(C)oc2=O)cc1	?	37*	?	52*	-27%[46.1 µM]	8%[46.1 µM]
COc1cc(Br)c(/C=C/c2ccc3cccc(O)c3n2)cc1OC	2.1µM*	11	2.6µM*	2	/	/
CC(=O)O[C@@H]1[C@H]2[C@@H](C[C@@H](C)[C@@H]3CCC(=O)[C@@]13C)OC(=O)[C@@H]2C	55%	18*	18%	-11	/	/
CCOC(=O)c1nc2cc3n(c(C)c-2c1C)C(C)C(C)=C3C (stereo unspecified)	2.3µM*	7	7.4µM*	-8	12%	1%
COc1cc(OC)c(NC(=O)CCCn2c(=O)oc3ccccc32)cc1Cl	-5%	-2	24%	-14	9%	5%
COc1ccc(CN2CCC(C(N)=O)CC2)cc1OCc1ccccc1	?	-2	35%	-4	/	/
COc1ccc(-c2cc3nc(C)n(N)c(=O)c3s2)cc1	39%	-2	-4%	-37	/	/
O=C1C=C(Nc2ccc(Cl)cc2)CC(c2ccco2)C1 (stereo unspecified)	?	2	9.3µM*	6	?	-16%
CC1CCCC/C1=N/Nc1ccc([N+](=O)[O-])cc1[N+](=O)[O-] (stereo unspecified)	237%	-5	/	30	-22%	4%
CCN(CC)CCCCNc1ncc2cc(-c3cc(OC)cc(OC)c3)c(NC(=O)NC(C)(C)C)nc2n1	9.3µM*	-7	?	-6	/	/
CCOc1ccc(CN(CCO)CCO)cc1C(=O)OC	2.1µM*	2	8%	-9	-1%	-1%
O=C(/C=C/c1ccc(F)cc1)NC(=S)NC1CCCCC1	3.3µM*	5	?	-5	/	/
O=C(O)[C@@]1(CCCCCCOc2ccc(Cl)cc2)CO1	/	-5	/	14	/	/
Cn1c(/C=N/Nc2nc3ccccc3[nH]2)nc2ccccc21	?	34*	-17%	154*	?	?
Cc1c(Cl)cccc1Nc1ncccc1C(=O)OCC(O)CO (stereo unspecified)	47%	-4	15%	15	/	/
CCC(c1nnc(SCC(=O)N2CC3(C)CC2CC(C)(C)C3)o1)N(C)C (stereo unspecified)	-19%	-3	-1%	28	12%	?
CCOC(=O)c1ccc(OCC(=O)c2ccc(O)cc2O)cc1	53%	18*	76%	50*	-15%	-4%
CC(=O)N1CCn2c3c(c4cc(C)ccc42)CCCC31 (stereo unspecified)	3%	1	1%	11	/	/
CC(C)(C)c1ccc(C(=O)NCc2nnc(SCC(=O)NC3CCCC3)o2)cc1	?	11	22%	15	-11%	-5%
SMILES	Pf growth 96h	Cycloheximide cs	Pf growth 48h	Shiga inhibitor	Lassa entry inh	Marburg entry inh
CCN(CC1CCCO1)C(=O)CCc1nnc(CCc2ccc(OC)cc2)o1 (stereo unspecified)	-10%	25*	-18%	48*	12%	6%
Cc1sc(=NC(=O)c2ccco2)n(C)c1-c1ccccc1	122%	40*	168%	52*	?	?
O=C1[C@@H]2Cc3c([nH]c4ccccc34)C(c3ccccc3)N2C(=O)CN1C1CC1 (stereo partly specified)	?	-4	?	-6	-16%	?
O=C(CCSc1ccccc1)N1CCN(C(=O)c2ccco2)CC1	/	35*	27%	99*	-35%	?
COc1ccc(-c2cccc(C3CC=CC4C3C(=O)N(Cc3ccccc3)C4c3cc(C)ccc3F)c2)cc1 (stereo unspecified)	6.6µM*	-2	6.6µM*	4	/	/
O=C(CSc1ccc(Cl)cc1)N1CCN(c2c(Cl)cccc2[N+](=O)[O-])CC1	125%	56*	7%	46	-10%	?
COC(=O)C1CCN(C(=O)Nc2ccc(OC)cc2)CC1	0%	-3	35%	-3	3%	5%
CC(C)c1ccc(C(O)Cc2nc3ccccc3n2C)cc1 (stereo unspecified)	?	60*	?	127*	-30%	?
C=CCn1cc(/C=N\NC(=O)c2cc3c(ccc4ccccc43)o2)c2ccccc21	-7%	-4	?	15	-27%	-22%
Cc1nn(CC(=O)N2CCN(C)CC2)c(=O)c2c1sc1ccccc12	?	-4	-3%	3	/	/
O=C(CNC(=S)NC(=O)c1cccc([N+](=O)[O-])c1)c1ccccc1	10µM*	4	32%	-5	1%	?
COc1ccc(-c2csc(NC(=O)C3CC(=O)N(c4ccc5c(c4)OCCO5)C3)n2)cc1 (stereo unspecified)	12µM*	24*	?	14	?	?
COc1ccc(S(=O)(=O)N2CCCCC2)cc1NC(=O)Cc1ccsc1	13µM*	/	?	/	-30%	?
O=C(Nc1ccc2c(c1)OCO2)c1ccc(Cl)cc1Cl	?	-2	?	-12	?	6.3µM*
O=C(CSc1nnc(-c2cccs2)n1CC1CCCO1)c1cc2ccccc2o1 (stereo unspecified)	12µM*	9	30%	-12	14%	18%
Cc1ccc(NC(=O)OC(C)N2CCCCC2)cc1NC(=O)OC(C)N1CCCCC1 (stereo unspecified)	/	/	/	/	?	5µM*
O=S1(=O)C=C(N2CCOCC2)c2ccccc21	-5%	-2	50%	-1	-6%	19%
CCOc1ccc(S(=O)(=O)NCCC(=O)NCc2ccccn2)cc1	28%	/	53%	/	2%	4%
CCNC(=S)N(CCc1c(C)[nH]c2ccc(Cl)cc12)Cc1ccco1	?	1	?	4	7.9µM*	?
Cc1ccc(C(=O)Nc2ccc3c(c2)C(=O)NC3=O)cc1	63%	14*	30%	11	/	/
CCc1cc2c(Sc3nc4ccccc4s3)ncnc2s1	?	14	1.9µM*	24	-22%	-11%
CCCC(=O)C1=C(O)C(C(=O)OC)C(C)(C)CC1=Nc1cccc([N+](=O)[O-])c1 (stereo unspecified)	-29%	1	?	/	/	/
COc1ccc(/C=C/C(=O)NCc2ccc(F)cc2)cc1S(=O)(=O)N1CCOCC1	?	5	?	-3	-1%	9%[46.1 µM]
CN(C)S(=O)(=O)c1ccc(Cl)c(C(=O)Nc2cccc3ncccc23)c1	-14%	-3	-20%	-5	-16%	-25%
COc1cccc(CNC(=O)C2Cc3cc(S(=O)(=O)N4CCCC4)ccc3N2C(C)=O)c1OC (stereo unspecified)	15µM*	-3	-9%	13	/	/
Cc1cccc(C(=O)Nc2ccc3nc(SCCOc4ccccc4)sc3c2)c1	/	/	/	/	7%[46.1 µM]	-20%[46.1 µM]
